Results on 38 compounds are retold here after PubChem BioAssay AID1347055 (National Center for Advancing Translational Sciences (NCATS), 2019).

“And” between values parts separate entries of the source, which are not always exact repeats. Identical values can stand only once. Out of some 54,000 compounds screened, about 120 (0.22%) were called active. Not shown: some 8% with an inconclusive outcome. Calls come from the whole dose curve; as a rule, active = well fitted inhibition curve with a large enough effect; inconclusive = small, poorly fitted or top-dose-only effect, or effect the other way; inactive = flat fitted curve, though single readings scatter. The list comes from a sample in which actives are over-represented; it also holds similar structures and randomly drawn compounds. Some compounds were tested as several samples or in several runs, with calls that do not always agree.
% is set by controls: 0 for no effect and ±100 for the full control effect; potency is the fitted concentration of half-maximal effect.

This test deals with Fumarate hydratase, mitochondrial (Homo sapiens) (UniProt P07954). Nature of the test: Identification of activators of human fumarate hydratase by quantitative high-throughput screening. Note: the screen sought activators but most active calls are inhibition curves; nearly all actives have a fitted effect of over 45% in size. The note with it: FH coupled MDH/diaphorase resazurin fluorescence, 15 min; series mostly up to 79.9 µM; activity change, negative = inhibition: at the top concentration. An excerpt: Fumarate hydratase (FH) is a metabolic enzyme that is part of the Krebs-cycle, and reversibly catalyzes the hydration of fumarate to malate. Mutations of the FH gene have been associated with fumarate hydratase deficiency (FHD), hereditary leiomyomatosis, renal cell cancer (HLRCC), and other diseases. Currently there are no high-quality small molecule probes for studying human fumarate hydratase. To address this, we developed a quantitative high throughput screening (qHTS) FH assay and screened a total of 57,037 compounds in dose-response. While no inhibitors of FH were confirmed, a series of phenyl-pyrrolo-pyrimidine-diones (12 compounds) were identified as activators of human fumarate hydratase. […] The binding of two compounds from the series to human fumarate hydratase was confirmed by microscale thermophoresis. The low hit rate in this screening campaign confirmed that FH is a "tough target" to modulate, and the small molecule activators of human fumarate hydratase reported here may serve as a starting point for further optimization and development into cellular probes of human FH and potential drug candidates.
Chain of Fumarate hydratase, mitochondrial (Homo sapiens) (P07954 whole entry, looked up): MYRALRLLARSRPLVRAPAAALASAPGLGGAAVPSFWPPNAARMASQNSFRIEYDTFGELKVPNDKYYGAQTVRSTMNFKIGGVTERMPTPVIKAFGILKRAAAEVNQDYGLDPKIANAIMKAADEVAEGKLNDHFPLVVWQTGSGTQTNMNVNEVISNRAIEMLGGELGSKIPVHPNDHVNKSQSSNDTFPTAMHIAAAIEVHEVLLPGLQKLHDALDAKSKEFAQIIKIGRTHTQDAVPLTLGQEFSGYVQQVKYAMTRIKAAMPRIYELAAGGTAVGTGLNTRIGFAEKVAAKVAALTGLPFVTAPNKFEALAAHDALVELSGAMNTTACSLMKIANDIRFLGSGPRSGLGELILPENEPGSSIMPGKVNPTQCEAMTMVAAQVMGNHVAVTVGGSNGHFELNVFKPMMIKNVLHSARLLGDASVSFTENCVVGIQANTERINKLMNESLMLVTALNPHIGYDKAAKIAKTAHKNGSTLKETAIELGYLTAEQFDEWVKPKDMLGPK
For primary high-throughput screen, 3 ul of FH solution (containing 13.33nM human fumarate hydratase, 13.33IU/ml malic dehydrogenase, 0.2mM NAD, 0.067mg/ml diaphorase and 0.067mM resazurin in the assay buffer (50 mM Tris pH 8.0, 5 mM MgCl2, 0.01% Brij 3) was dispensed into each well in a black solid bottom 1536-well assay plate (Greiner Bio-One) using a BioRAPTR FRD dispenser (Beckman Coulter, Brea, CA). A 1536-well pintool dispenser outfitted with 20 nl pins (Wako Automation, San Diego, CA) was used to transfer 20 nL of DMSO-solubilized compound (Cherrypick plates) to each 1536-well assay plate. Each compound was screened at five concentrations: 15 nM, 151 nM, 1.5 uM, 15.4 uM, 76.9 uM. Following compound transfer, plates were incubated in room temperature for 10 minutes. 1 uL of substrate solution containing fumaric acid (160 uM) was dispensed via BioRAPTR FRD to initiate the reaction. Plates were immediately transferred to a ViewLux microplate imager (PerkinElmer, Waltham, MA), and any resulting resorufin fluorescence was measured (exitation/emission, 525/598 nm) at 0 and 15 minutes. The exposure time is 1 second. Fluorescence from each well was normalized using enzyme-free and DMSO-treated control wells on each plate, and changes in fluorescence (delta RFU) were calculated using the difference in fluorescent signal for each well at 15 minutes versus 0 minutes.
As to `CC(Nc1ncnc2nc[nH]c12)c1cc2cccc(Cl)c2c(=O)n1-c1ccccc1` (stereo not drawn), the “activity change, negative = inhibition” value is -6.04% (inactive).
On the same count and under the same terms, as for `C[C@@H]1COCCN1c1cc(C2(S(C)(=O)=O)CC2)nc(-c2cccc3[nH]ccc23)n1`, the figure is -3.26% (inactive); as for `CC[C@H](C)[C@H](NC(=O)[C@H]([C@@H](C)CC)N(C)C(C)=O)C(=O)N[C@H](C(=O)N[C@@H](CC(C)C)C(=O)[C@@]1(C)CO1)[C@@H](C)O`, -8.46% (inactive).
Still for that read-out and setting: as for `COC(=O)[C@]12CCC(C)(C)C[C@@H]1[C@@H]1C(=O)C=C3[C@]4(C)C=C(C#N)C(=O)C(C)(C)[C@@H]4CC[C@@]3(C)[C@]1(C)CC2`, the figure is -10.3% (inactive).
Same read-out and setting: as for `CCOc1cccc(CC(=O)N2CCc3c([nH]c4ccccc34)C2c2ccc(F)cc2)c1OCC` (stereo not drawn), the figure is -21.3% (inactive); as for `COc1ccccc1-c1c[nH]c2ncc(-c3cncc(C(=O)N(C)C)c3)cc12`, 3% (inactive); as for `CCN(Cc1ccccc1)C(=O)CCS(=O)(=O)c1ccc2c(c1)oc(=O)n2C`, -6.23% (inactive).
Turning to `O=C(/C=C/c1ccc(O)cc1)OCC1=C[C@@H](O)[C@@H]2C=CO[C@@H](O[C@@H]3O[C@H](CO)[C@@H](O)[C@H](O)[C@H]3O)[C@H]12`, the “activity change, negative = inhibition” value is -7.41% [at 53.3 µM] (inactive).
Take `Cc1nc2nc(NCc3cccc(Br)c3)[nH]n2c(=O)c1Cc1ccccc1`: the “activity change, negative = inhibition” value was -4.21% (inactive).
As for `CCOc1ccccc1CNC(=O)Nc1cn(CC(C)C)c(=O)c2ccccc12`, the Potency is 28.2 µM [activator] (active).
`CCOC(=O)c1[nH]c(C)c(CCC(=O)NCc2ccccc2C)c1C`: the “activity change, negative = inhibition” value is -3.89% (inactive).
Turning to `COc1cccc(CNC(=O)c2ccc3c(Cl)c4c(nc3c2)CCCC4)c1`, the “activity change, negative = inhibition” value is -9.91% (inactive).
`COc1ccc(Cc2nc3ccc(C(=O)NCc4ccccc4Cl)cc3o2)cc1`: the “activity change, negative = inhibition” value was -18.8% (inactive).
Same read-out and setting: as for `O=C(CSc1nccn1C1CCCC1)Nc1cc(C(F)(F)F)ccc1Cl`, the figure is -25.7% (inactive); as for `COc1cc(OC)c(NC(=O)c2cc(S(=O)(=O)N3CCCC3)cn2C)cc1Cl`, -2.25% (inactive).
For the compound `CSc1ccc(CCNC(=O)c2cc(C)nc3c2c(C)nn3-c2cccc(F)c2)cc1`, the “activity change, negative = inhibition” value is -4.49% (inactive).
The same measure, in the same setting: as for `CCN(CC)C(=O)CSc1nc2ccsc2c(=O)n1Cc1ccccc1Cl`, the figure is -3.5% (inactive).
Turning to `CCOc1ccc(-n2c(SCC(=O)NCc3ccccc3)nc3n[nH]c(C)c3c2=N)cc1`, the “activity change, negative = inhibition” value was -3.31% (inactive).
Still for that read-out and setting: as for `CC(=O)N1CCc2cc(S(=O)(=O)NC(Cc3ccccc3)C(=O)NCc3ccc(C)cc3)ccc21` (stereo not drawn), the figure is 10.6% (inactive); as for `CCOC(=O)c1c(C)n(S(=O)(=O)c2ccc(C)cc2C)c2ccc(NS(=O)(=O)c3ccc(C)cc3C)cc12`, -0.0866% (inactive).
On to `CNCC(O)c1ccc(O)c(O)c1` (stereo not drawn), for which the Potency entry is “inactive and 6.92 µM (active)”.
For the compound `CCOc1ccc(S(=O)(=O)N2CCCCCC2)c2ccccc12`, the “activity change, negative = inhibition” value is -12.1% (inactive).
`C=C1CCC2C(C)(C(=O)OC)CCCC2(C)C1CCC1=CCOC1=O` (stereo not drawn): the “activity change, negative = inhibition” value was -5.08% [at 53.3 µM] (inactive).
Still for that read-out and setting: as for `COc1ccc(CCNc2ncnc3c2cnn3-c2ccc(C)cc2)cc1`, the figure is -5.98% (inactive); as for `COc1ccccc1-n1c(SCC(=O)Nc2nc3ccc(C)cc3s2)nc2c(c1=O)SCC2`, -7.7% [at 53.3 µM] (inactive).
Turning to `CCOC(=O)CSc1nc2c(sc3ccccc32)c(=O)n1CCCN1CCCC1`, the “activity change, negative = inhibition” value was -0.602% (inactive).
In the case of `CCC1OC(=O)C(C)CC(C)C(=O)/C(C)=C/C(C)C(=O)/C=C/C1(C)O` (stereo not drawn), the “activity change, negative = inhibition” value was 4.92% [at 53.3 µM] (inactive).
Still for that read-out and setting: as for `COc1ccc(NC(=O)c2ccco2)cc1NC(=O)COc1ccc(C)c(C)c1`, the figure is 1.59% (inactive); as for `CO[C@H]1C[C@@H]2CC[C@@H](C)[C@@](O)(O2)C(=O)C(=O)N2CCCC[C@H]2C(=O)O[C@H]([C@H](C)C[C@H]2CC[C@@H](OP(C)(C)=O)[C@H](OC)C2)CC(=O)[C@H](C)/C=C(\C)[C@@H](O)[C@@H](OC)C(=O)[C@H](C)C[C@H](C)/C=C/C=C/C=C/1C`, -2.79% [at 53.3 µM] (inactive).
On the same count and under the same terms, as for `O=C(COc1ccc(Cl)cc1)N(Cc1ccco1)Cc1ccco1`, the figure is -13.3% (inactive).
`CC(O)C1CCC2C3CCC4CC(OC5OC(C(=O)O)C(O)C(O)C5O)CCC4(C)C3CCC12C` (stereo not drawn): the “activity change, negative = inhibition” value was -5.83% (inactive).
On the same count and under the same terms, as for `CCOC(=O)c1cc(OC(=O)c2ccccc2Cl)n(-c2ccccc2)n1`, the figure is -5.8% (inactive); as for `CC1(O)CC(O)C2(O)C=COC(O[C@@H]3O[C@H](CO)[C@@H](O)[C@H](O)[C@H]3O)C12` (stereo partly drawn), 1.62% [at 53.3 µM] (inactive); as for `COc1cc(O)c(C(=O)CCc2ccc(O)cc2)c(O[C@@H]2O[C@H](CO)[C@@H](O)[C@H](O)[C@H]2O)c1`, -13.3% [at 53.3 µM] (inactive).
The same measure, in the same setting: as for `COc1cc(OC)c(NC(=O)c2ccc(Cc3cc4c(cc3C)C(C)(C)CCC4(C)C)o2)c(OC)c1`, the figure is -27.2% (inactive).
Still for that read-out and setting: as for `COc1cccc(C(=O)c2sc3nc(-c4ccccc4)cc(C(F)(F)F)c3c2N)c1`, the figure is -18.3% (inactive); as for `CCC/C=C/C(=O)O[C@H]1CC(C)(C)CC2[C@]13[C@H](O)O[C@@]21CCC2[C@@]4(C)CC[C@H](O[C@@H]5O[C@H](C(=O)O)[C@@H](O)[C@H](O[C@@H]6O[C@H](CO)[C@H](O)[C@H](O)[C@H]6O[C@@H]6O[C@@H](C)[C@H](O)[C@@H](O)[C@H]6O[C@@H]6OC[C@](O)(CO)[C@H]6O)[C@H]5O[C@@H]5O[C@H](CO)[C@H](O)[C@H](O)[C@H]5O)C(C)(C)C4CC[C@@]2(C)[C@]1(C)C[C@H]3OC(C)=O` (stereo partly drawn), 27.8% [at 13.5 µM] (inactive); as for `C=CC(C)(O)CO[C@@H]1O[C@H](CO)[C@@H](O)[C@H](O)[C@H]1O` (stereo partly drawn), 22.8% (inactive).
